# Biological target: Protein kinase C delta type (Homo sapiens) (UniProt Q05655)
# Settings: at 10 µM
# Protein kinase C delta type (Homo sapiens), sequence (Q05655 whole entry, looked up): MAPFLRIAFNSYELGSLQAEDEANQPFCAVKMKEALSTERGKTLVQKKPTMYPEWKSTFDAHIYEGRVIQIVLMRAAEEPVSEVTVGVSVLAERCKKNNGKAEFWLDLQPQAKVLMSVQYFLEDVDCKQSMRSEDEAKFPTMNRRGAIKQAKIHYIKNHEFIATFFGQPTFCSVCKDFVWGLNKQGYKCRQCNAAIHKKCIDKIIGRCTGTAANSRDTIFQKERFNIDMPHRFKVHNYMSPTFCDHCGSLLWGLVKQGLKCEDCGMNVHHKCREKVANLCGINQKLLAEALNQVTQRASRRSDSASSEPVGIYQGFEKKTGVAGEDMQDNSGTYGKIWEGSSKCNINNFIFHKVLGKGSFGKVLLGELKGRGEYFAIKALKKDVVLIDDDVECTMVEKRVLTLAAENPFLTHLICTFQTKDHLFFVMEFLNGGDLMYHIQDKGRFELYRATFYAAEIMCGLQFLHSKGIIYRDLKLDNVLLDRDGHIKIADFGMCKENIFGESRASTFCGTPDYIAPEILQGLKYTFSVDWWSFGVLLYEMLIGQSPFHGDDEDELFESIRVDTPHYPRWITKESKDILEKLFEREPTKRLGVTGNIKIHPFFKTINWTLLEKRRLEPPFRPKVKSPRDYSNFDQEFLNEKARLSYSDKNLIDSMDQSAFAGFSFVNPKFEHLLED
row,SMILES,residual activity [%]
1,COc1ccc2c(c1)c(C1=C(c3c[nH]c4ccccc34)C(=O)NC1=O)cn2CCCN(C)C,-1
2,Nc1ncnc2c1cnn2-c1ccccc1,97
3,NCCNc1ncc(C(N)=O)c(Nc2cccc(C(F)(F)F)c2)n1,28
4,O=C(O)/C=C/c1cc(Br)c(Br)c(Br)c1Br,96
5,CC(C)(C)c1nc2c3ccc(F)cc3c3c(=O)[nH]ccc3c2[nH]1,63
6,COc1cc2ncnc(Nc3cccc(Cl)c3)c2cc1OC,109
7,CCN(CC)CCNC(=O)c1c(C)[nH]c(/C=C2\C(=O)Nc3ccc(Cl)cc32)c1C,68
8,COc1cc2nccc(Oc3ccc(NC(=S)NC(=O)c4ccccc4C)cc3)c2cc1OC,101
9,CN(C)S(=O)(=O)c1ccc2c(c1)/C(=C/c1cc3c([nH]1)CCCC3)C(=O)N2,121
10,O=C1NC(=O)C(c2c[nH]c3ccccc23)=C1c1c[nH]c2ccccc12,5
11,Nc1ncnc2[nH]nc(Nc3ccc(F)cc3)c12,91
12,CCCCc1c(-c2ccc(OC)cc2)[nH]c2nccnc12,106
13,Cn1sc(=O)n(Cc2ccccc2)c1=O,45
14,COc1cc2c(cc1OC)-c1n[nH]c(Nc3cccc(F)c3)c1C2,106
15,O=C(c1cc2cc(O)ccc2[nH]1)c1cc2cc(O)ccc2[nH]1,83
16,CC(C)(C)n1nc(Cc2cccc3ccccc23)c2c(N)ncnc21,106
17,Nc1ncnc2c1c(-c1ccc(Oc3ccccc3)cc1)cn2C1CCCC1,100
18,O=C1NC(=O)c2c1c1c3ccccc3[nH]c1n1cncc21,70
19,NC(=O)Nc1sc(-c2ccc(F)cc2)cc1C(N)=O,31
20,O=C1Nc2ccc(Cl)cc2/C1=C/c1cc(Cl)c(O)c(Cl)c1,100
